Test results: PubChem BioAssay (NCATS)
Records with an inconclusive call do not appear. Activity calls are given as the source filed them. Calls come from the whole dose curve; as a rule, active = well fitted curve in the direction sought with a large enough effect in the signal ratio (not every such curve was filed as active); inconclusive = small, poorly fitted or top-dose-only effect, or effect the other way, or a change in a side signal; inactive = no such curve, though single readings can be large or run the other way; the % refers to the signal ratio.

molecular target: Tyrosine-protein phosphatase non-receptor type substrate 1 (Homo sapiens) + Leukocyte surface antigen CD47 (Homo sapiens) (UniProt P78324+Q08722); test: CD47-SIRPalpha protein protein interaction - HTRF assay qHTS validation (AID 1347058); conditions: TR-FRET HTRF CD47-His / biotin-SIRPalpha binding, ratio 665/615; series mostly up to 38.3 µM
Sequence (P78324 whole entry, looked up, the tested form may be a part): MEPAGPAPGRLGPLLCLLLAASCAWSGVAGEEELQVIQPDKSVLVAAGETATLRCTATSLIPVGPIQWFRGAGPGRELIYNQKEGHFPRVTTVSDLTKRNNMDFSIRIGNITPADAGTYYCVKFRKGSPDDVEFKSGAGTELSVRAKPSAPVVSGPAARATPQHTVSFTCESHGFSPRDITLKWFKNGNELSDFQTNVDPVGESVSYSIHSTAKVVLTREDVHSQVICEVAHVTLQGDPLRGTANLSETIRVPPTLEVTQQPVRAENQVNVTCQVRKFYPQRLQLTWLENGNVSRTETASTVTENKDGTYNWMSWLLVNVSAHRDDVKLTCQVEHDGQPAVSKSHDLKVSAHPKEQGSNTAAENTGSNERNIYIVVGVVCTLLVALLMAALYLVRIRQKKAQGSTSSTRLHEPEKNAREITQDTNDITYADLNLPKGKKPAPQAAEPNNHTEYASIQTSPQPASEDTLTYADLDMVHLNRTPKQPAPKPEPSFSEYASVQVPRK
Sequence (Q08722 whole entry, looked up, the tested form may be a part): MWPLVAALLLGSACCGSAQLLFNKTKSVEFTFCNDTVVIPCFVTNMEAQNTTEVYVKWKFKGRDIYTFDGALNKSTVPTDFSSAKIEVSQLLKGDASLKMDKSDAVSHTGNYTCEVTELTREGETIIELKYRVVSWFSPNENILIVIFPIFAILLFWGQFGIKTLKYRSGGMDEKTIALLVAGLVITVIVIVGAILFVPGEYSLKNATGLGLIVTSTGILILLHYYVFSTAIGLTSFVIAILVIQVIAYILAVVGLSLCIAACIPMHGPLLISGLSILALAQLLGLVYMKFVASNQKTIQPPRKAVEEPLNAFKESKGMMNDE
Source text: SIRPalpha is a myeloid cell expressed immunomodulatory receptor that binds the tumor expressed immune checkpoint CD47. Therapeutic disruption of this interaction leads to immune-mediated tumor rejection. This assay was used to quantitate CD47-SIRPalpha binding biochemically and evaluate chemical libraries for novel CD47-SIRPalpha inhibitors. To recapitulate the biological interaction of CD47 and SIRPalpha, we designed expression constructs to produce their recombinant, soluble, extracellular interaction domains. CD47 was produced with an N-terminal 6His tag. SIRPalpha was produced with an N-terminal Avi-Tag for site-specific biotin incorporation. The CD47-SIRPalpha interaction was measured by TR-FRET using affinity tag linked reagents (anti-6His-Eu donor and streptavidin-XL665 acceptor). SIRPalpha without biotin incorporation was used as a positive control inhibitor.
SEQUENCE No. (e.g., 1, 2, 3, etc.); […] (e.g., Cells, Incubation, Reagent, etc.); VALUE and DESCRIPTION.
1a. Reagent. 3 uL CD47-His (12.5 nM) and Anti-His Eu Donor reagent (0.7 nM) added to respective wells in Assay buffer; white/solid bottom high base, med bind 1536-well plates (Greiner 789075)
1b. Reagent. 2 uL Assay buffer negative control for background fluorescence
2. Reagent. 23 nL library compounds (7-pt, 1:4 intraplate titration series) or DMSO control transferred by Pin Tool
3. Centrifuge. Centrifuge plate for 30 s at 1000 RPM
4. Incubation.#Incubate reagents at room temperature for 30 min, protected from light
5. Reagent. 2 uL SIRPalpha-biotin (100 nM) in Assay buffer
6. Incubation.#Incubate reagents at room temperature for 30 min, protected from light
7. Reagent. 1 uL SAV-XL665 (85 nM) acceptor reagent added to respective wells
8. Centrifuge. Centrifuge plate for 30 s at 1000 RPM
9. Incubation. Incubate reagents at room temperature for 30 min, protected from light
10. Detector. Measure Top TR-FRET on EnVision (Eu/APC filter set); calculate ratio Ch1/Ch2
1. Assay buffer composition.#Phosphate buffered saline (PBS; 10 mM Phosphate, 137 mM NaCl, and 2.7 mM KCl; pH 7.4), 0.05% IGEPAL CA-630
2. 23nL of […] library compounds (7 plates) or DMSO vehicle control transferred to 9 Greiner white/solid bottom high base, TC plates in 7 interplate 1:5 titrations (see Yasgar, A. et al. 2008) with Pintool. Two of the 9 plates are DMSO-only in compound field at beginning and end of compound library-treated plates.
10. Detector settings#Mirror = LANCE/DELFIA Dual Enh; Ex. Filter = UV2[TRF] 320; Em. Filter = APC 665; 2nd Em. Filter = Europium 615; Measurement h = 6.5; Ex. light (%) = 100; Delay = […]; Window t = 100 us; No. Seq. windows = 1; Time between flashes = 2000us; No. of flashes = 100; No. of flashes for 2nd detector = 100; Calculation: "Ratio Ch1/Ch2"

**Q.** How did the outcome turn out when `CCCNC(=O)NS(=O)(=O)c1ccc(Cl)cc1` was run?
**A.** inactive

**Q.** `CCn1cc(C(=O)O)c(=O)c2ccc(C)nc21` was tested. Which outcome did it give?
**A.** inactive

**Q.** How did the outcome turn out when `CCN(CC)C(=O)c1ccc(O)c(OC)c1` was run?
**A.** inactive

**Q.** For `O=C1NCC2(CCN(CCc3ccccc3)CC2)O1`, which outcome is on record?
**A.** inactive

**Q.** Which outcome does the source give for `O=C(O)CCc1nc(-c2ccccc2)c(-c2ccccc2)o1` here?
**A.** inactive

**Q.** With `O=C(NCCN1CCOCC1)c1ccc(Cl)cc1` as the compound, how does the outcome read?
**A.** inactive

**Q.** `COc1ccccc1N1CCN(CCCNc2cc(=O)n(C)c(=O)n2C)CC1` was tested. Which outcome did it give?
**A.** inactive

**Q.** For `CC(=O)c1ccc(S(=O)(=O)NC(=O)NC2CCCCC2)cc1`, which outcome is on record?
**A.** inactive

**Q.** How did the outcome turn out when `CC(C)(C)c1ccc(C(O)CCCN2CCC(C(O)(c3ccccc3)c3ccccc3)CC2)cc1` (stereo not drawn) was run?
**A.** inactive

**Q.** `CC(C)NCC(O)COc1cccc2[nH]ccc12` (stereo not drawn) was tested. Which outcome did it give?
**A.** inactive

**Q.** For `C[N+](C)(C)CCCCCC[N+](C)(C)C`, which outcome is on record?
**A.** inactive

**Q.** With `CC(=O)N[C@@H](CS)C(=O)O` as the compound, how does the outcome read?
**A.** inactive

**Q.** How did the outcome turn out when `CCN(CC)CCOC(=O)c1ccc(N)cc1` was run?
**A.** inactive

**Q.** `NCCS` was tested. Which outcome did it give?
**A.** inactive

**Q.** Which outcome does the source give for `Clc1ccc(Cn2c(CN3CCCC3)nc3ccccc32)cc1` here?
**A.** inactive

**Q.** With `CCN1CCC[C@H]1CNC(=O)c1cc(S(N)(=O)=O)ccc1OC` as the compound, how does the outcome read?
**A.** inactive

**Q.** `COc1ccc(Cc2nccc3cc(OC)c(OC)cc23)cc1OC` was tested. Which outcome did it give?
**A.** inactive

**Q.** `O=C1NC(=O)C(c2ccccc2)(c2ccccc2)N1` was tested. Which outcome did it give?
**A.** inactive

**Q.** For `NC(N)=Nc1nc(CSCC/C(N)=N/S(N)(=O)=O)cs1`, which outcome is on record?
**A.** inactive

**Q.** With `CC1=C(/C=C/C(C)=C/C=C/C(C)=C/C(=O)Nc2ccc(O)cc2)C(C)(C)CCC1` as the compound, how does the outcome read?
**A.** inactive

**Q.** `CCN(CC)CCNC(=O)c1ccc(N)cc1` was tested. Which outcome did it give?
**A.** inactive

**Q.** With `CC(=O)O[C@]1(C(C)=O)CC[C@H]2[C@@H]3C=C(Cl)C4=CC(=O)[C@@H]5C[C@@H]5[C@]4(C)[C@H]3CC[C@@]21C` as the compound, how does the outcome read?
**A.** inactive

**Q.** With `CN(C)CCC(c1ccccc1)c1ccccn1` (stereo not drawn) as the compound, how does the outcome read?
**A.** inactive
